DUSP3 inh – blocks human VHR1 dual specificity phosphatase; hit rate 0.52% among 290,000; inhibition, % at 13.3 µM; recombinant VHR phosphatase, pNPP absorbance; P51452; in the data active means inhibition above about 50%
Target sequence (P51452 whole entry, looked up): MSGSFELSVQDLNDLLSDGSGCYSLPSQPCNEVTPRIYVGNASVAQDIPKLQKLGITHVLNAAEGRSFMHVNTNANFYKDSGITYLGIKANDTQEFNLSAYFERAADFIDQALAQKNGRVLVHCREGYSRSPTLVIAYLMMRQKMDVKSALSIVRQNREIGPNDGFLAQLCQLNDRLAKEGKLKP
MazEF act – activators of E. coli MazEF toxin-antitoxin RNase | P0AE70 | FAM/BHQ RNA-DNA oligo cleavage fluorescence, 5 h | activation, % at 20 µM | hit rate 0.32% among 350,000 | AID 504720; in the data active means activation above about 50%
Target sequence (P0AE70 whole entry, looked up): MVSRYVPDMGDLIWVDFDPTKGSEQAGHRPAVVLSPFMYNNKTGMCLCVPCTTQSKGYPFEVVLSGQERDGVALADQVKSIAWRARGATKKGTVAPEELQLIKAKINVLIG
Yp Topo-I inh – inhibitors of Yersinia pestis topoisomerase I | Y. pestis Topo-I cleavage product accumulation, plate reader | activity, % at 10 µM | hit rate 0.064% among 360,000 | AID 504884; in the data active means activity above about 50%, passing the limit was not always enough
Vc quorum ag – quorum light induction in luxS cqsA deficient V. cholerae; V. cholerae BH1578 lux reporter, luminescence, 6 h; activation, % at 18.7 µM; hit rate 0.16% among 350,000; in the data active means activation mostly above about 9.7%, no sharp cut-off
CCHFV vOTU inh – CCHFV vOTU protease inhibition | Pep-AMC fluorescence | inhibition, % at 11.5 µM | hit rate 0.55% among 370,000 | AID 651958; in the data active means inhibition above about 30%
PrPC TRFRET – inhibitors of human cell surface prion protein PrPC | TR-FRET read-out | inhibition, % at 13.8 µM | hit rate 0.43% among 370,000; in the data active means inhibition above about 24%
Numbers stand for hits. Sampled rows, rich in hits. Any-hit rate of the full collection: about 1.8%.

Results for CC1(C)Cc2c(sc3c2c(=N)n(Cc2ccco2)c(=O)n3CC(=O)Nc2cccc(Cl)c2)CO1 ?
DUSP3 inh: inactive; MazEF act: inactive; Yp Topo-I inh: inactive; Vc quorum ag: inactive; CCHFV vOTU inh: inactive; PrPC TRFRET: inactive

How did Cc1cc(NCCCn2ccnc2)n2nc(-c3ccc(Cl)cc3)cc2n1 do in these assays?
DUSP3 inh: inactive; MazEF act: inactive; Yp Topo-I inh: inactive; Vc quorum ag: inactive; CCHFV vOTU inh: inactive; PrPC TRFRET: inactive

Results for CCNC(=S)N/N=C/c1sc(N2CCCCC2)nc1-c1cccs1 ?
DUSP3 inh: inactive; MazEF act: 257; Yp Topo-I inh: inactive; Vc quorum ag: inactive; CCHFV vOTU inh: inactive; PrPC TRFRET: inactive

Results for Cc1cccc(N2CCN(S(=O)(=O)c3ccc4c(c3)CCN4C(=O)CCC(=O)O)CC2C)c1 (centres undefined) ?
DUSP3 inh: 54.5; MazEF act: inactive; Yp Topo-I inh: inactive; Vc quorum ag: inactive; CCHFV vOTU inh: inactive; PrPC TRFRET: inactive

What do the screens show for `COC(=O)C1CN(Cc2ccccc2)CCS(=O)(=O)N1Cc1ccc(F)cc1` (centres undefined)?
CCHFV vOTU inh: inactive; PrPC TRFRET: inactive

Results for COC(=O)c1nnn(CC(=O)NC(=O)Nc2cccc(Cl)c2C)c1C(=O)OC ?
DUSP3 inh: 51; MazEF act: inactive; Yp Topo-I inh: inactive; Vc quorum ag: inactive; CCHFV vOTU inh: inactive; PrPC TRFRET: inactive

How did CCCOC(=O)NC1CCS(=O)(=O)C1 (centres undefined) do in these assays?
DUSP3 inh: inactive; MazEF act: inactive; Yp Topo-I inh: inactive; Vc quorum ag: 16.7; CCHFV vOTU inh: inactive; PrPC TRFRET: inactive

What do the screens show for `COc1cccc(CC(=O)N2CCC(CCC(=O)Nc3cccc(OC)c3)CC2)c1`?
DUSP3 inh: inactive; MazEF act: inactive; Yp Topo-I inh: inactive; Vc quorum ag: inactive; CCHFV vOTU inh: inactive; PrPC TRFRET: inactive

How did COc1ccc(-n2c(Cc3cccs3)nnc2SCC(=O)Nc2ccc(OCc3ccccc3)cc2)cc1 do in these assays?
CCHFV vOTU inh: inactive; PrPC TRFRET: inactive

How did Cc1ccc(C)c(CSc2nnc(CCN)o2)c1 do in these assays?
DUSP3 inh: inactive; MazEF act: inactive; Yp Topo-I inh: inactive; Vc quorum ag: inactive; CCHFV vOTU inh: inactive; PrPC TRFRET: inactive

Results for O=[N+]([O-])c1ccc(-c2cn3nc(-c4ccccc4)c(-c4ccccc4)nc3n2)cc1 ?
DUSP3 inh: inactive; MazEF act: 164; Yp Topo-I inh: inactive; Vc quorum ag: inactive; CCHFV vOTU inh: inactive; PrPC TRFRET: inactive

Results for C[C@H](NC(=O)[C@@H]1Cc2ccccc2CN1)C(=O)NC1CCCCC1 ?
DUSP3 inh: 53; MazEF act: inactive; Yp Topo-I inh: inactive; Vc quorum ag: inactive; CCHFV vOTU inh: inactive; PrPC TRFRET: inactive

What do the screens show for `C[C@@H]1CN(c2c(F)c(F)c3c(=O)c(C(=O)O)cn(C4CC4)c3c2F)C[C@H](C)N1`?
DUSP3 inh: 58; MazEF act: inactive; Yp Topo-I inh: inactive; Vc quorum ag: inactive; CCHFV vOTU inh: inactive; PrPC TRFRET: inactive

How did CNc1ncnc2c1ncn2[C@H]1CN(Cc2cccnc2)C[C@@H](CO)O1 do in these assays?
Yp Topo-I inh: inactive; Vc quorum ag: inactive; CCHFV vOTU inh: inactive; PrPC TRFRET: inactive

How did CC(C)n1cc(/C=C/c2cc[n+](C)cc2)c2ccccc21 do in these assays?
DUSP3 inh: inactive; MazEF act: 69.0; Yp Topo-I inh: inactive; Vc quorum ag: inactive; CCHFV vOTU inh: inactive; PrPC TRFRET: inactive

What do the screens show for `CN1C2CCC1/C(=C/c1cccn1C)C(=O)/C2=C\c1cccn1C`?
DUSP3 inh: inactive; MazEF act: active; Yp Topo-I inh: inactive; Vc quorum ag: inactive; CCHFV vOTU inh: inactive; PrPC TRFRET: inactive

How did COc1cc(OC)cc(N(C(=O)CNC(=O)c2ccco2)C(C(=O)NCC2CCCO2)c2ccccc2)c1 (centres undefined) do in these assays?
DUSP3 inh: 58; MazEF act: inactive; Yp Topo-I inh: inactive; Vc quorum ag: inactive; CCHFV vOTU inh: inactive; PrPC TRFRET: inactive

How did Cc1ccc(Nc2nc(Cl)c(C=O)s2)cc1Cl do in these assays?
DUSP3 inh: inactive; MazEF act: 53; Yp Topo-I inh: inactive; Vc quorum ag: inactive; CCHFV vOTU inh: inactive; PrPC TRFRET: inactive

Results for CCOC(=O)/C=c1/s/c(=C/c2ccc3cc(OC)ccc3c2)c(=O)n1CC(=O)NCC1CCCO1 (centres undefined) ?
MazEF act: 80.0; Yp Topo-I inh: inactive; Vc quorum ag: inactive; CCHFV vOTU inh: inactive; PrPC TRFRET: inactive

How did Cc1ccc2c(n1)sc1c(-c3ccccc3)c(C#N)c(N)nc12 do in these assays?
DUSP3 inh: inactive; MazEF act: 51.9; Yp Topo-I inh: inactive; Vc quorum ag: inactive; CCHFV vOTU inh: inactive; PrPC TRFRET: inactive

How did COc1ccc(N2C(=O)[C@@H]3[C@H](C2=O)[C@H]2c4ccccc4C=CN2[C@@H]3C(=O)Nc2ccccc2)cc1 do in these assays?
DUSP3 inh: inactive; MazEF act: inactive; Yp Topo-I inh: inactive; Vc quorum ag: inactive; CCHFV vOTU inh: inactive; PrPC TRFRET: inactive

Results for CCCCN(C)C(=O)CN1C(=O)C2CCCCN2C(=O)c2ccccc21 (centres undefined) ?
CCHFV vOTU inh: inactive; PrPC TRFRET: inactive

What do the screens show for `OCCC1CN(Cc2cn[nH]c2C2CCCCC2)CCN1Cc1ccccc1` (centres undefined)?
DUSP3 inh: inactive; MazEF act: inactive; Yp Topo-I inh: inactive; Vc quorum ag: inactive; CCHFV vOTU inh: inactive; PrPC TRFRET: inactive

Results for C=CCN1C(=O)[C@@H](CC(=O)NCCc2ccccc2OC)[C@]2(C(=O)OCC)CCCCC/C=C/12 ?
CCHFV vOTU inh: inactive; PrPC TRFRET: inactive

Results for O=C(Nc1cc(F)cc(F)c1)c1ccc(NCCc2ccccc2)c([N+](=O)[O-])c1 ?
DUSP3 inh: inactive; MazEF act: 551.6; Yp Topo-I inh: inactive; Vc quorum ag: inactive; CCHFV vOTU inh: inactive; PrPC TRFRET: inactive

How did Cn1cccc1/C=C1\CC(C(C)(C)C)C/C(=C\c2cccn2C)C1=O (centres undefined) do in these assays?
DUSP3 inh: inactive; MazEF act: 108; Yp Topo-I inh: inactive; Vc quorum ag: inactive; CCHFV vOTU inh: inactive; PrPC TRFRET: inactive

What do the screens show for `O=C(N/N=C/c1cccc([N+](=O)[O-])c1)c1cccc2cc[nH]c12`?
DUSP3 inh: 52; MazEF act: inactive; Yp Topo-I inh: inactive; Vc quorum ag: inactive; CCHFV vOTU inh: inactive; PrPC TRFRET: inactive

How did O=C(Cc1ccccc1)NCC(=O)N/N=C/c1ccc([N+](=O)[O-])s1 do in these assays?
DUSP3 inh: inactive; MazEF act: inactive; Yp Topo-I inh: inactive; Vc quorum ag: inactive; CCHFV vOTU inh: 31; PrPC TRFRET: inactive

Results for CCN(CC)S(=O)(=O)c1ccc(C(=O)/C=C/c2ccc(-c3ccc([N+](=O)[O-])cc3)o2)cc1 ?
DUSP3 inh: inactive; MazEF act: 298; Yp Topo-I inh: inactive; Vc quorum ag: inactive; CCHFV vOTU inh: inactive; PrPC TRFRET: inactive

What do the screens show for `C/C(=N\NC(=O)c1ccccc1OCCOc1ccccc1)c1ccccc1F`?
MazEF act: inactive; Yp Topo-I inh: inactive; Vc quorum ag: inactive; CCHFV vOTU inh: inactive; PrPC TRFRET: inactive

How did CN(C)c1cccc(/C=C2\CC3(OC(=O)c4cccc(F)c4)CCCN2C3)c1 (centres undefined) do in these assays?
CCHFV vOTU inh: inactive; PrPC TRFRET: inactive

What do the screens show for `Cc1c(C(C)c2ccccc2O)c2ccccc2n1C` (centres undefined)?
CCHFV vOTU inh: inactive; PrPC TRFRET: inactive

Results for CCc1cc(C(=O)OC)c(NC(=O)CC2Nc3cc(C)c(C)cc3NC2=O)s1 (centres undefined) ?
DUSP3 inh: inactive; MazEF act: 153; Yp Topo-I inh: inactive; Vc quorum ag: inactive; CCHFV vOTU inh: inactive; PrPC TRFRET: inactive

Assay outcomes deposited in PubChem BioAssay by several laboratories.
